Bioassay records deposited in PubChem by National Center for Advancing Translational Sciences (NCATS).
This is a sample that favours compounds with a hit; in the whole collection about 12% have one here.
JMJD2A Tudor inh – qHTS Assay for Inhibitors of JMJD2A-Tudor Domain. Lysine-specific demethylase 4A (Homo sapiens), O75164. AlphaScreen JMJD2A-Tudor / H3K4me3 peptide binding. Potency, µM (highest dose often 114 µM), most hits filed as inhibitors. 390,000 tested, 4.4% active. AID 504339, 2011; also: nearly all actives have a fitted effect of over 50% in size
Target sequence (O75164 whole entry, looked up, the tested form may be a part): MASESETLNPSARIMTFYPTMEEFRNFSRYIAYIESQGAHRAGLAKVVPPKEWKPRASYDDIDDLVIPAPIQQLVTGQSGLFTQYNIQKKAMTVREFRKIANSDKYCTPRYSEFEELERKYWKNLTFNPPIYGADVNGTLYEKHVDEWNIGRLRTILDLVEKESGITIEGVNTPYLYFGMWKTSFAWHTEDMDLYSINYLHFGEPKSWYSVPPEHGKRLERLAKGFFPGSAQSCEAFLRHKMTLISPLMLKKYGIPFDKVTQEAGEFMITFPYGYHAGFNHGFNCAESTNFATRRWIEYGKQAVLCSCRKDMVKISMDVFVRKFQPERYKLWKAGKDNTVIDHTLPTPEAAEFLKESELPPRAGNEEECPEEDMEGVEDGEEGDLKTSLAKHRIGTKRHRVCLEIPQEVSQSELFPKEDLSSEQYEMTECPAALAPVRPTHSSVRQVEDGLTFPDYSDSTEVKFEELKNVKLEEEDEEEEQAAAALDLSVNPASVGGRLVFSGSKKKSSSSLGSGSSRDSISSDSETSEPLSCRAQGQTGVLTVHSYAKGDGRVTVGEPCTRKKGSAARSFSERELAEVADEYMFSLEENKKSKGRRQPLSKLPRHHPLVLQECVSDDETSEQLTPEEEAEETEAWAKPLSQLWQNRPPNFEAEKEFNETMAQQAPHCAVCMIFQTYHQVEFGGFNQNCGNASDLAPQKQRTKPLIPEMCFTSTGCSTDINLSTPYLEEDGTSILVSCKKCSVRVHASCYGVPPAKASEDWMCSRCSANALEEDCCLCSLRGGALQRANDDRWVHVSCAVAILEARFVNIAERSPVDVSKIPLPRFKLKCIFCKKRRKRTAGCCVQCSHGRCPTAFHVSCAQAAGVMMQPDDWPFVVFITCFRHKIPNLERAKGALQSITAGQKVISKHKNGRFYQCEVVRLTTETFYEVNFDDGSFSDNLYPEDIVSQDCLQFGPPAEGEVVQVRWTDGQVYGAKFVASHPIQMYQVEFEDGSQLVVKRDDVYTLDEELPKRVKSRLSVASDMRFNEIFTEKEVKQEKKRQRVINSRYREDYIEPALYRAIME
Sfp inh – qHTS Assay for Inhibitors of Bacillus subtilis Sfp phosphopantetheinyl transferase (PPTase); 4'-phosphopantetheinyl transferase ffp (Bacillus subtilis), Q9F4F7; Biochemical Sfp PPTase activity, qHTS; Potency, µM, hits mostly inhibitors; 310,000 tested, 3.5% active;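 also: the enzyme is Sfp with the accession as filed and its product quenches rhodamine fluorescence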
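Fluorescence-quenching assay: 15 nM Sfp-PPTase preincubated 15 min at room temperature with compound, then 5 uM rhodamine-CoA and 12.5 uM BHQ-2-labelled YbbR peptide added. Fluorescence (ex 525/em 598 nm) read at start and after 30 min; difference gives rate.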
L3MBTL1 block – qHTS Assay for the Inhibitors of L3MBTL1; AlphaScreen L3MBTL1–H3K9me1 peptide binding; 230,000 tested, 0.66% active; Potency, µM (top dose mostly 57.1 µM), hits mostly inhibitors; Lethal(3)malignant brain tumor-like protein 1 (Homo sapiens), Q9Y468; also: nearly all actives have a fitted effect of over 60% in size
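Displacement of a biotinylated histone H3(1-15) peptide monomethylated at Lys9 (75 nM) from L3MBTL1 (50 nM) was measured by AlphaScreen after a 30 min room-temperature compound incubation; cefsulodin titration served as intraplate control.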
G9a inh – qHTS Assay for Inhibitors of Histone Lysine Methyltransferase G9a | Histone-lysine N-methyltransferase EHMT2 (Homo sapiens), Q96KQ7 | G9a H3K9 monomethylation, AlphaScreen, 2 h | Potency, µM (series often up to 102 µM), hits mostly inhibitors | 350,000 tested, 8.8% active | AID 504332, 2011; also: nearly all actives have a fitted effect of over 75% in size
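G9a (20 nM) was preincubated 15 min with compound, then reacted 2 h at room temperature with 500 nM biotin-H3K9 peptide and 20 µM SAM. Monomethyl-H3K9 detected by AlphaScreen using anti-H3K9me1 antibody.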
BAZ2B inh – qHTS Assay for Inhibitors of BAZ2B. Potency, µM (doses to about 114 µM), most hits filed as inhibitors. 360,000 tested, 4.4% active. AID 504333, 2011. AlphaScreen BAZ2B-H3K14Ac peptide displacement. Bromodomain adjacent to zinc finger domain protein 2B (Homo sapiens), Q9UIF8; also: nearly all actives have a fitted effect of over 60% in size
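AlphaScreen displacement: compounds (up to 110uM) incubated 30 min at room temperature with a preformed 50 nM BAZ2B/50 nM biotinylated H3K14Ac peptide complex in PBS pH 7.4 with Tween-20. Donor and acceptor beads at 10 ug/mL final added, 20 min light-protected before reading.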
HP1b chromo inh – HTS for Inhibitors of HP1-beta Chromodomain Interactions with Methylated Histone Tails; Potency, µM (titrated, usually from 114 µM), most hits filed as inhibitors; AID 540317, 2011; Chromobox protein homolog 1 (Homo sapiens), P83916; 390,000 tested, 0.56% active; AlphaScreen HP1-beta / biotin-H3K9me3 peptide binding; also: nearly all actives have a fitted effect of over 70% in size
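HP1-beta protein (50 nM final) preincubated 30 min at room temperature with biotinylated H3(1-18)K9me3 peptide (50 nM) in PBS pH 7.4, 0.01% Tween-20, then compound added for 30 min. AlphaScreen streptavidin donor/nickel chelate acceptor beads (10 ug/mL final), 30 min dark, luminescence read.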
Each line names hits and unclear results; the compound was inactive in the other large screens. Calls follow the shape of the dose curve; as a rule, active = well fitted curve in the direction sought with a large enough effect; inconclusive = small, poorly fitted or top-dose-only effect, or another doubt; inactive = no such curve, though single readings can be large; an effect the other way counts as inactive or inconclusive.

Cc1cccc(OC(=O)n2c(=S)oc3cc(Cl)ccc32)c1	JMJD2A Tudor inh 79.4µM, G9a inh 2.82µM
CC(=O)Nc1ccc(C(=O)Nc2nc(-c3ccccn3)cs2)cc1	JMJD2A Tudor inh 56µM, Sfp inh 16µM, G9a inh inconclusive, BAZ2B inh 5.6µM
CCc1ccccc1NC(=O)Nc1ccc2c(c1)N(CC)C(=O)c1ccccc1S2	none (no result: Sfp inh, L3MBTL1 block)
CCCCc1nc2sc3c(SCCN(C)C)ncnc3c2c2c1CCC2	JMJD2A Tudor inh 50µM, Sfp inh inconclusive, G9a inh inconclusive
O=C(NCc1ccccn1)C1CCCN(S(=O)(=O)c2ccccc2)C1 (stereo unspecified)	G9a inh 35µM
CCc1n[nH]c(=S)n1/N=C/c1ccccn1	JMJD2A Tudor inh 7.9µM, Sfp inh 50µM, BAZ2B inh 50µM, HP1b chromo inh inconclusive
NS(=O)(=O)c1ccc(N/C=C\C(=O)c2ccc(F)cc2)cc1	none
Cc1cc(C(=O)Nn2c(C)nc3ccccc3c2=O)ccc1[N+](=O)[O-]	none
O=c1oc2c3c4c(cc2s1)CCCN4CCC3	JMJD2A Tudor inh 17.8µM, Sfp inh 17.8µM, G9a inh 7.94µM, BAZ2B inh 56.2µM, HP1b chromo inh inconclusive (no result: L3MBTL1 block)
Oc1ccc(O)cc1	Sfp inh inconclusive, G9a inh 6µM (no result: JMJD2A Tudor inh, L3MBTL1 block, BAZ2B inh, HP1b chromo inh)
CN(C)S(=O)(=O)c1ccc(C(=O)NCCSc2c(-c3ccc(Br)cc3)[nH]c3ccccc23)cc1	none (no result: Sfp inh, L3MBTL1 block)
CCOc1ccc(S(=O)(=O)NCC(c2ccco2)S(=O)(=O)c2cccs2)cc1 (stereo unspecified)	none (no result: Sfp inh, L3MBTL1 block)
CCn1c(SCc2ccc(F)cc2Cl)nnc1-c1nonc1NC(C)=O	none (no result: Sfp inh, L3MBTL1 block)
O=C(O)C1CCC1C(=O)Nc1nc(-c2ccc(Cl)s2)cs1 (stereo unspecified)	G9a inh inconclusive
O=C(NCc1ccc(Cl)cc1)C1CCN(S(=O)(=O)Cc2ccccc2)CC1	none (no result: Sfp inh, L3MBTL1 block)
O=C(CSCc1cnn(-c2ccccc2)c1-n1cccc1)NCCN1CCOCC1	none (no result: L3MBTL1 block)
CCOc1ccc(NC(=O)CN2CCN(c3ccc(Cl)cc3)CC2)cc1	none (no result: Sfp inh, L3MBTL1 block)
CCN(C(=O)C1CCCN(c2ncnc3c2nc2n3CCCCC2)C1)c1cccc(C)c1 (stereo unspecified)	none (no result: Sfp inh, L3MBTL1 block)
C/C(=N\NC(=O)c1ccc(CN2CCc3ccccc3C2)cc1)c1ccccc1O	JMJD2A Tudor inh inconclusive, BAZ2B inh 2.8µM (no result: L3MBTL1 block)
Cc1ccc(-n2nc3cc(C)c(N)cc3n2)cc1	G9a inh 1.6µM, BAZ2B inh inconclusive (no result: L3MBTL1 block)
COc1cc2ncc3c(-c4ccccc4)nn(-c4ccc(C)cc4)c3c2cc1OC	none (no result: Sfp inh, L3MBTL1 block)
O=C1OC(NC(=O)c2ccccc2)C(n2cc(CO)nn2)=C1Cl (stereo unspecified)	JMJD2A Tudor inh 89µM, Sfp inh 4µM, G9a inh inconclusive, BAZ2B inh inconclusive, HP1b chromo inh inconclusive (no result: L3MBTL1 block)
COc1ccc(N2CCN(C(=O)c3ccc(CS(=O)Cc4ccc(Cl)cc4)o3)CC2)cc1 (stereo unspecified)	JMJD2A Tudor inh inconclusive, G9a inh 50.1µM, BAZ2B inh inconclusive (no result: L3MBTL1 block)
COc1ccc(CCC(=O)NCc2nc3cccnc3n2Cc2ccc(OC)cc2)cc1	none (no result: Sfp inh, L3MBTL1 block)
CCn1nc(C)c(/C=N/NC(=O)c2ccc3c(c2)c(C)c(C)n3Cc2ccccc2)c1C	JMJD2A Tudor inh 35.5µM, G9a inh inconclusive, BAZ2B inh inconclusive (no result: L3MBTL1 block)
CCC(=O)N1CCc2cc(S(=O)(=O)CCC(=O)N3CCN(c4cccc(C)c4)C(C)C3)ccc21 (stereo unspecified)	none (no result: Sfp inh, L3MBTL1 block, BAZ2B inh)
O=C(Nc1ccccc1Cl)c1c(F)c(F)c(F)c(F)c1F	none (no result: Sfp inh, L3MBTL1 block, G9a inh, BAZ2B inh)
COc1ccc(Cl)cc1NC(=O)Cn1cnc2sc(C)c(S(=O)(=O)N3CCN(c4ccccc4OC)CC3)c2c1=O	none (no result: Sfp inh, L3MBTL1 block)
CCOC(=O)C1=C(C)NC(SC)=C(C#N)C1CC(C)C (stereo unspecified)	none
